Assay results as given in PubChem BioAssay (EPA / NIEHS).
Inconclusive results are not listed. Some compounds were tested as several samples or in several runs, with calls that do not always agree. The source made the active and inactive calls. How the source made its calls, unless noted: active means hit-call score of the fitted dose curve at least 0.9, where 1 is the maximum; inactive means score below 0.9.

Experiments:
[1] = ATG_NF_kB_CIS: Attagene CIS-FACTORIAL HepG2 Assay for human Nuclear Factor Kappa B (NF-kB) (AID 2282991); settings: HepG2 Attagene cis-factorial NF-kB reporter mRNA; actives raise or lower the signal
Method in brief: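 Fluorescence of labelled RT-PCR products separated by capillary electrophoresis gives reporter mRNA levels from transfected HepG2 cells exposed 24 h; values are fitted in both directions relative to DMSO.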

[2] = ATG_NRF2_ARE_CIS: Attagene CIS-FACTORIAL HepG2 Assay for human Nuclear Factor Erythroid 2 Related Factor 2 (NFR2) response to Antioxidant Response Elements (ARE) (AID 2282992); settings: HepG2 Attagene ARE/NRF2 reporter, transcription factor activity; actives raise or lower the signal
Method in brief: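 Endogenous transcription factor activity in human liver HepG2 cells is tracked via a cis-element-driven reporter within a multiplexed set. mRNA induction is read by RT-PCR and capillary electrophoresis after 24 h, with DMSO as baseline.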

[3] = ATG_Oct_MLP_CIS: Attagene CIS-FACTORIAL HepG2 Assay for human Octamer-Binding Transcription Factor (Oct) (AID 2282993); settings: HepG2 Attagene cis-factorial Oct reporter, mRNA; actives raise or lower the signal
Method in brief: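 HepG2 cells transiently transfected with cis-promoter-driven multiplexed reporter transcription units, dosed for 24 h. Reporter mRNA quantified by RT-PCR, fluorescent labelling, HpaI digestion and capillary electrophoresis; bidirectional fits versus DMSO baseline.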

[4] = biological target: Cellular tumor antigen p53 (Homo sapiens) (UniProt P04637); experiment: ATG_p53_CIS: Attagene CIS-FACTORIAL HepG2 Assay for human p53 Transcription Factor (AID 2282994); settings: HepG2 p53 cis-element reporter, Attagene mRNA; actives raise or lower the signal
Method in brief: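 Steps: transfect HepG2 with multiplexed cis reporter constructs; dose chemicals 24 h; extract RNA, reverse-transcribe, PCR-amplify reporter sequences; FAM-label, HpaI-digest, resolve fragments by CE. Activity fitted both directions relative to DMSO.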

[5] = biological target: human Peroxisome Proliferator-activated Receptor alpha (PPARa), PPARA (gene 5465) (UniProt Q07869); experiment: ATG_PPARa_TRANS: Attagene TRANS-FACTORIAL HepG2 Assay for human Peroxisome Proliferator-activated Receptor alpha (PPARa) (AID 2283001; active means hit-call score of the fitted dose curve at least 0.9, where 1 is the maximum;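 on AC50: potency for gain of reporter signal over DMSO so agonist or activator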)
Method in brief: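 Transfected HepG2 cells treated with test chemical for 24 h. RNA isolated, reverse-transcribed with oligo(dT), PCR-amplified, FAM-labelled and HpaI-digested. Fragments sized by capillary electrophoresis; gain-of-signal fit relative to DMSO.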

[6] = BSK_3C_TissueFactor: BioMAP Diversity Plus: 3C Assay for Tissue Factor Biomarker Activity (AID 2282997); settings: BioMAP 3C HUVEC, tissue factor biomarker readout; actives raise or lower the signal
Method in brief: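 Cells used were primary human umbilical vein endothelial cells. They were dosed with chemical, and after 24 h Tissue Factor was quantified by ELISA. Curves were fitted bidirectionally with DMSO as baseline.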

[7] = BSK_3C_VCAM1: BioMAP Diversity Plus: 3C Assay for Vascular cell adhesion molecule 1 (VCAM1) Biomarker Activity (AID 2282999); settings: BioMAP 3C HUVEC, VCAM1 ELISA, cytokine-stimulated; actives raise or lower the signal
Method in brief: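 Activity fitted in both directions relative to DMSO, with ELISA measurement of the surface marker on primary HUVEC (3C) at 24 h post-treatment; parallel SRB staining (0.1% SRB, TCA-fixed, 560 nm) flagged overt cytotoxicity.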

[8] = BSK_4H_Eotaxin3: BioMAP Diversity Plus: 4H Assay for Eotaxin 3 Biomarker Activity (AID 2283000); settings: primary human endothelial cells (HUVEC); actives raise or lower the signal
Method in brief: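 Endothelial primary cells (human umbilical vein) exposed to compound for 24 h. ELISA detection of Eotaxin-3.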

[9] = biological target: human Peroxisome Proliferator-activated Receptor delta (PPARd), PPARD (gene 5467) (UniProt Q03181); experiment: ATG_PPARd_TRANS: Attagene TRANS-FACTORIAL HepG2 Assay for human Peroxisome Proliferator-activated Receptor delta (PPARd) (AID 2283002; active means hit-call score of the fitted dose curve at least 0.9, where 1 is the maximum)
Method in brief: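 Read-out is induced reporter mRNA, quantified by RT-PCR with fluorescent labelling and capillary electrophoresis after 24 h dosing. Cells are HepG2 transiently carrying multiple GAL4-UAS reporter units driven by exogenous NR-GAL4 chimeras; DMSO serves as baseline.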

[10] = BSK_3C_uPAR: BioMAP Diversity Plus: 3C Assay for Urokinase-type plasminogen activator receptor (uPAR) Biomarker Activity (AID 2282998); settings: BioMAP 3C HUVEC, uPAR biomarker ELISA; actives raise or lower the signal
Method in brief: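 Human umbilical vein endothelial primary cells were exposed to test chemical for 24 h. Cell-surface uPAR was then quantified by ELISA, and responses were fitted bidirectionally against DMSO as negative control and baseline.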

Measured: AC50

Chain of human Peroxisome Proliferator-activated Receptor alpha (PPARa), PPARA (gene 5465) (Q07869 whole entry, looked up, the tested form may be a part): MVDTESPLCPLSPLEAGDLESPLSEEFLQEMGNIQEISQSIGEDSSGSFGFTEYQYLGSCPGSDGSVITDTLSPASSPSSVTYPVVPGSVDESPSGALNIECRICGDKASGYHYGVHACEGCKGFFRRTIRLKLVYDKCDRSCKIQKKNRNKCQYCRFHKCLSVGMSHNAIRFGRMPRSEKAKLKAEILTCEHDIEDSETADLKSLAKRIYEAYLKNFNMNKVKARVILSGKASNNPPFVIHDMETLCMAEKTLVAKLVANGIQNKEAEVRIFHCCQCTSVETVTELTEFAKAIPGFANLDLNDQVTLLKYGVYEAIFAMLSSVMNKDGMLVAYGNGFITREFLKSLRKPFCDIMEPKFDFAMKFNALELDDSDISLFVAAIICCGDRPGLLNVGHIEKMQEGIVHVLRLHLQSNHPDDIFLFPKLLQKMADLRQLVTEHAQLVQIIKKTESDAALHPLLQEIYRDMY
Chain of Cellular tumor antigen p53 (Homo sapiens) (P04637 whole entry, looked up, the tested form may be a part): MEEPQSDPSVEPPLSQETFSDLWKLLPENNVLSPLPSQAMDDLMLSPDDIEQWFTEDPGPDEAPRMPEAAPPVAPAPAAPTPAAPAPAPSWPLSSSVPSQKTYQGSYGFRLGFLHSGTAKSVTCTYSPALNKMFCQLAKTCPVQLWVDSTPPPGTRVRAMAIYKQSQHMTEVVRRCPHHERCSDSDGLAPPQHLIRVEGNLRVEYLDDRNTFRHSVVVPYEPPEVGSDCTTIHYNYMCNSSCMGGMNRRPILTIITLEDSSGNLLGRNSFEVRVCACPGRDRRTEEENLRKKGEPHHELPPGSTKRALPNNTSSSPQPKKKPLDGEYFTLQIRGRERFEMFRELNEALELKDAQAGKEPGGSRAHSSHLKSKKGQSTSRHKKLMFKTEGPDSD
Chain of human Peroxisome Proliferator-activated Receptor delta (PPARd), PPARD (gene 5467) (Q03181 whole entry, looked up, the tested form may be a part): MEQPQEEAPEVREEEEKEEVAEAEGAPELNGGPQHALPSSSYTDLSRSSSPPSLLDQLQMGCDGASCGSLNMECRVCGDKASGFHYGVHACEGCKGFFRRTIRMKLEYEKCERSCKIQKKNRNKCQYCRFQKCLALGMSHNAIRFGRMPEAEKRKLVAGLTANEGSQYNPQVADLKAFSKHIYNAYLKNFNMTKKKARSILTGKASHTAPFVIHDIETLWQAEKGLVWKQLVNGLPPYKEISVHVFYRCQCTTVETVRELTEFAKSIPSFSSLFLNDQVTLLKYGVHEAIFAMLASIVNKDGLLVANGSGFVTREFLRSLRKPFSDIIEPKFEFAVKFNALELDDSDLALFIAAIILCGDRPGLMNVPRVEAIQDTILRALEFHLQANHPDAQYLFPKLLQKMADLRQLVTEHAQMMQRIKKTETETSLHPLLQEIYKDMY

CC(=O)CC(C)C
inactive: [1] | [2] | [3] | [4] | [5]

CC[N+](CC)(CC)Cc1ccccc1
not listed: [5] | [10]
inactive: all other assays above

C=COC(=O)C(C)(C)CCCCCC
active: [2] 142 µM | [6] 29.9 µM | [7] 34.4 µM | [8] 30.3 µM
inactive: [1] | [3] | [4] | [9]

O=C1c2ccc(O)c(O)c2C(=O)c2c(O)ccc(O)c21
active: [1] 31.1 µM | [2] 6.19 µM
not listed: [5] | [10]
inactive: all other assays above

Cc1ccc(N=Nc2c(O)ccc3ccccc23)c(C)c1
active: [2] 1.86 µM | [6] 1.97 µM | [8] 3.39 µM
not listed: [10]
inactive: all other assays above

O=P(O)(O)CCC(F)(F)C(F)(F)C(F)(F)C(F)(F)C(F)(F)C(F)(F)F
inactive: [1] | [2] | [3] | [4] | [6] | [7] | [8] | [5] | [9]
active: [8] 0.447 µM

C=CC(=O)OCCC(F)(F)C(F)(F)C(F)(F)C(F)(F)C(F)(F)C(F)(F)C(F)(F)C(F)(F)F
active: [2] 22.1 µM
not listed: [10]
inactive: all other assays above

CC(O)COc1ccccc1 (stereo not given)
inactive: [1] | [2] | [3] | [4] | [5]

O=C(O)CCC(F)(F)C(F)(F)C(F)(F)C(F)(F)C(F)(F)F
not listed: [10]
inactive: all other assays above

Clc1ccc(Nc2nnc(Cc3ccncc3)c3ccccc23)cc1
active: [2] 18.7 µM
not listed: [5]
inactive: all other assays above

COc1ccccc1NC(=O)c1cc2ccccc2cc1O
active: [3] 26.7 µM | [4] 17.4 µM
inactive: [1] | [2] | [5]

CCCCCc1ccc(O)cc1
active: [2] 17.6 µM | [6] 12 µM | [7] 23.7 µM | [8] 14.5 µM
not listed: [10]
inactive: all other assays above

Cc1ccc(C(=O)c2ccccc2)cc1
active: [2] 28 µM | [6] 11.3 µM | [7] 26.3 µM | [8] 28.4 µM
inactive: [1] | [3] | [4]

COc1cccc(O)c1
not listed: [5] | [10]
inactive: all other assays above

CC1=NN(c2ccccc2)C(=O)C1
active: [6] 4.46 µM
inactive: all other assays above

CC(C)(O)C(=O)c1ccccc1
inactive: [1] | [2] | [3] | [4] | [5] | [9]

Oc1cccc2c(O)cccc12
inactive: [1] | [3] | [4] | [5] | [9]
active: [2] 8.25 µM

CCCCCCOC(=O)c1ccc(O)cc1
inactive: [2] | [9]
active: [1] 62.5 µM | [3] 57 µM | [4] 52.2 µM | [5] 63.7 µM

CCCCCCCCC1CCC(=O)O1 (stereo not given)
inactive: [1] | [2] | [3] | [4] | [5] | [9]

Brc1cc(Br)c(Oc2c(Br)cc(Br)c(Br)c2Br)cc1Br
inactive: [1] | [2] | [3] | [4] | [5] | [9]

CCc1cccc(CC)c1N(COC)C(=O)CS(=O)(=O)O
inactive: [1] | [2] | [3] | [4] | [5] | [9]

C=CC(=O)OCCC(F)(F)C(F)(F)C(F)(F)C(F)(F)C(F)(F)C(F)(F)F
active: [2] 18.6 µM
inactive: [1] | [3] | [4] | [5] | [9]

O=C1c2ccccc2C(=O)c2c(O)c(O)cc(O)c21
inactive: [3] | [4] | [5] | [9]
active: [1] 32.4 µM | [2] 5.36 µM

CCCCN(C)C
inactive: [1] | [2] | [3] | [4] | [5] | [9]

CCCCCCCCCCCCCC[n+]1ccccc1
active: [2] 0.172 µM | [5] 177 µM
inactive: [1] | [3] | [4] | [9]

Cc1cc(C(=C2C=CC(=Nc3ccc(S(=O)(=O)O)cc3)C=C2)c2ccc(Nc3ccc(S(=O)(=O)O)cc3)cc2)cc(S(=O)(=O)O)c1N
inactive: [1] | [2] | [3] | [4] | [5] | [9]
